This passage reports inhibition results from ChEMBL document CHEMBL1961873, “Compounds: GSK PKIS; Assays: Nanosyn kinase panel” (2012).

Molecules are shown by their SMILES.

The target of experiment [1] is T1, Inhibitor of nuclear factor kappa-B kinase subunit epsilon (Homo sapiens) (UniProt Q14164).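 Further: reported values are averaged percent inhibition figures against human IKKε.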
T1 sequence (whole entry): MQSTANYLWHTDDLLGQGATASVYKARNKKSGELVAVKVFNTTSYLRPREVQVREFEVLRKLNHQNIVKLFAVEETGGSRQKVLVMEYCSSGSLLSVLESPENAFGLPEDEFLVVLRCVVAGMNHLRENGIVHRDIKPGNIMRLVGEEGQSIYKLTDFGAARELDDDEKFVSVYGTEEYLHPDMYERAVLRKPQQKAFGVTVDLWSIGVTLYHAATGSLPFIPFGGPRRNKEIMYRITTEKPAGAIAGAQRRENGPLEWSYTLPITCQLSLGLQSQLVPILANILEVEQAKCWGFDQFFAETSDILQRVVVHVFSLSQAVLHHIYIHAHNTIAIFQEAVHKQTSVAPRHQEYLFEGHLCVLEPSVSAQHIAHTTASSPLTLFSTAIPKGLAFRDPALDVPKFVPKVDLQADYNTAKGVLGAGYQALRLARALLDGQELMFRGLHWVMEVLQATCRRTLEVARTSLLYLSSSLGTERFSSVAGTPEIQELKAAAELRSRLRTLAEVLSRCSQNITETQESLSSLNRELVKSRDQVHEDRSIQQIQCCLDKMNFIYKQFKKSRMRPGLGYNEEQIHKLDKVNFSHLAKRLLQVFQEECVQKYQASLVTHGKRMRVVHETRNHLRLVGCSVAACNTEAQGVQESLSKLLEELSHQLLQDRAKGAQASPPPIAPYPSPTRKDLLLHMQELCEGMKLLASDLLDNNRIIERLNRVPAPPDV
To be noted: at 1 µM.

For experiment [2], the target named is T2, Serine/threonine-protein kinase Nek1 (Homo sapiens) (UniProt Q96PY6).
T2 sequence (whole entry): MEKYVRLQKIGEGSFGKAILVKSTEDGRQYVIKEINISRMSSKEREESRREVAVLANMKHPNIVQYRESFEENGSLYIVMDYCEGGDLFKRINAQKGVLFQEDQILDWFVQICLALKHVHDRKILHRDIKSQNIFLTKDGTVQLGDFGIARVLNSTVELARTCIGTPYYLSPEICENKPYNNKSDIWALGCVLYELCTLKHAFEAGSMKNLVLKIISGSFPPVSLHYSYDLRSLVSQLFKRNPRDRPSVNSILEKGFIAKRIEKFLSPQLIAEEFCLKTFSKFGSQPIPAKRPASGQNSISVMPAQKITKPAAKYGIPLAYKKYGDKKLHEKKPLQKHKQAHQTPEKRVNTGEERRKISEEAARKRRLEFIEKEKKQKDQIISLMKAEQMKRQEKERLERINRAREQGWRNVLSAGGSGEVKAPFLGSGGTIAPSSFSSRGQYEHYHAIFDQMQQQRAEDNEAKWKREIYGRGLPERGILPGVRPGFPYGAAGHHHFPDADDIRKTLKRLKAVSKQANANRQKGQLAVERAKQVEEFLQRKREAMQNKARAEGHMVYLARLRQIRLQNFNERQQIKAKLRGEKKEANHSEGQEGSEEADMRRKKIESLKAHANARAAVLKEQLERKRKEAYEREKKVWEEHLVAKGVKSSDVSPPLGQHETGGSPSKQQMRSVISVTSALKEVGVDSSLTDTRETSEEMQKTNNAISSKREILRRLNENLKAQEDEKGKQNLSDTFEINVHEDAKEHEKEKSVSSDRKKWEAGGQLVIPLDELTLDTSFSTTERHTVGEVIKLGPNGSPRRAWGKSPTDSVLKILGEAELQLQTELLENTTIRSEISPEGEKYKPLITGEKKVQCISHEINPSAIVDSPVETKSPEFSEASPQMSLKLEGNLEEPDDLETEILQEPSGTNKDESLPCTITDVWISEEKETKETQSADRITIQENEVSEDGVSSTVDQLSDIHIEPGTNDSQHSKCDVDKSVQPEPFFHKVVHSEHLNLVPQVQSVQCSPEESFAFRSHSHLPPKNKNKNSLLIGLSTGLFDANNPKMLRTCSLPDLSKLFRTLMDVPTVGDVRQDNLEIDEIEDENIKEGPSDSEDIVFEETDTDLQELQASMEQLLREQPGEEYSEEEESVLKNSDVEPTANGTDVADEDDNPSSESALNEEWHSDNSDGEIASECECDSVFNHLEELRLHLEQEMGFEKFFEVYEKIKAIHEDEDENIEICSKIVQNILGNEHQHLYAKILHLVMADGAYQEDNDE
Conditions: at 0.1 µM.

Experiment [3] addresses T2, Serine/threonine-protein kinase Nek1 (Homo sapiens). To be noted: at 1 µM.
Experiment [4] deals with T3, Serine/threonine-protein kinase Nek2 (Homo sapiens) (UniProt P51955).
T3 sequence (whole entry): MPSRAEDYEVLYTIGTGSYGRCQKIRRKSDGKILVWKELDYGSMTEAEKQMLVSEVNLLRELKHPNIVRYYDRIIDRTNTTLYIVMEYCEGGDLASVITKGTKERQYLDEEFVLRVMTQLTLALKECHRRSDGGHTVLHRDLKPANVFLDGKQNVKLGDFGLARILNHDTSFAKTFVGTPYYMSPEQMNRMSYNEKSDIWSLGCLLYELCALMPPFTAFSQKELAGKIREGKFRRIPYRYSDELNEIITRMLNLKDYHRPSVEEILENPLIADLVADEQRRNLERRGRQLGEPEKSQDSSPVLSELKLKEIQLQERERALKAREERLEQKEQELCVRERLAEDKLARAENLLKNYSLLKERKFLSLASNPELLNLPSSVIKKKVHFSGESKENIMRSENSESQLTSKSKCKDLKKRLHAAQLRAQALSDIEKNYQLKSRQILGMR
To be noted: at 0.1 µM.

Experiment [5] has as its target T3, Serine/threonine-protein kinase Nek2 (Homo sapiens). To be noted: at 1 µM.
In experiment [6] the target is Serine/threonine-protein kinase Nek6 (Homo sapiens) (UniProt Q9HC98). Conditions: at 0.1 µM.
Sequence of Serine/threonine-protein kinase Nek6 (Homo sapiens) (Q9HC98 whole entry): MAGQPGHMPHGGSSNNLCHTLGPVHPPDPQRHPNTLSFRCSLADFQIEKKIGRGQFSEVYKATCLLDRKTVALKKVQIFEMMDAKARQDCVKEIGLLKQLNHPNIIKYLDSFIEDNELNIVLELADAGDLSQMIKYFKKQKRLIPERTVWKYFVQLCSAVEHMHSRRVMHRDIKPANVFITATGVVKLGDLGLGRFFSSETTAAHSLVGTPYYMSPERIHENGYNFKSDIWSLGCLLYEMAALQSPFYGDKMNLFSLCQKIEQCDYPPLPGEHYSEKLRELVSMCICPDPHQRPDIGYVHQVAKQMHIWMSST
Experiment [7] has the same target. Conditions: at 1 µM.
Experiment [8] has as its target Serine/threonine-protein kinase Nek7 (Homo sapiens) (UniProt Q8TDX7). To be noted: at 0.1 µM.
The target is the same in experiment [9]. To be noted: at 1 µM.
The target in experiment [10] is T4, Serine/threonine-protein kinase Nek9 (Homo sapiens) (UniProt Q8TD19).
T4 sequence (whole entry): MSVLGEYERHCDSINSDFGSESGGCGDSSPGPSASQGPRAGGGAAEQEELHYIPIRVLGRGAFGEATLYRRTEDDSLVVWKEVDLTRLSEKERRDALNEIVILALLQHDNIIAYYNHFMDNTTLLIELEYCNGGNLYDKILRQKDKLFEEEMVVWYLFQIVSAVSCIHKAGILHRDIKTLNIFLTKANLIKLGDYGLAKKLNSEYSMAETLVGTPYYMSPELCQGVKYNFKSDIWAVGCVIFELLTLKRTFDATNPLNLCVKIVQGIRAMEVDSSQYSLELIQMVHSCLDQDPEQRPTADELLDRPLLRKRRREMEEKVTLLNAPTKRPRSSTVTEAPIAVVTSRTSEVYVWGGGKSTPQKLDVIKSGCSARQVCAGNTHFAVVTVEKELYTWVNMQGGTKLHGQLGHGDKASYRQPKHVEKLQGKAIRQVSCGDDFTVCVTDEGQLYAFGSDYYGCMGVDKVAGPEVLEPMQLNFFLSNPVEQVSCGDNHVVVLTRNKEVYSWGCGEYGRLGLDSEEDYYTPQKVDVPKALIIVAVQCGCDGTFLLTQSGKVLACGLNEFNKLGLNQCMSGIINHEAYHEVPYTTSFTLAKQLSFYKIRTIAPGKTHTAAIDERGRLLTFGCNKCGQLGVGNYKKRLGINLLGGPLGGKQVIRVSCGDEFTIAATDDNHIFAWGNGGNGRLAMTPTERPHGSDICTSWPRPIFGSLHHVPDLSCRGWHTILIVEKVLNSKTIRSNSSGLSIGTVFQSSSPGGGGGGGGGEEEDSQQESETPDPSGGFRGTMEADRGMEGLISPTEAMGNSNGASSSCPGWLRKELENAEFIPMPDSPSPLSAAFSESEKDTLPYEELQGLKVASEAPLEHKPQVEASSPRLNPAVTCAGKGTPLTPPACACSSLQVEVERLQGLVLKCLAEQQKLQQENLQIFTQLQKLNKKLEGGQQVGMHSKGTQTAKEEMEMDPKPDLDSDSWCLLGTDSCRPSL
To be noted: at 0.1 µM.

The target of experiment [11] is T4, Serine/threonine-protein kinase Nek9 (Homo sapiens). Conditions: at 1 µM.
The target in experiment [12] is Serine/threonine-protein kinase PLK1 (Homo sapiens) (UniProt P53350). To be noted: at 0.1 µM.
Sequence of Serine/threonine-protein kinase PLK1 (Homo sapiens) (P53350 whole entry): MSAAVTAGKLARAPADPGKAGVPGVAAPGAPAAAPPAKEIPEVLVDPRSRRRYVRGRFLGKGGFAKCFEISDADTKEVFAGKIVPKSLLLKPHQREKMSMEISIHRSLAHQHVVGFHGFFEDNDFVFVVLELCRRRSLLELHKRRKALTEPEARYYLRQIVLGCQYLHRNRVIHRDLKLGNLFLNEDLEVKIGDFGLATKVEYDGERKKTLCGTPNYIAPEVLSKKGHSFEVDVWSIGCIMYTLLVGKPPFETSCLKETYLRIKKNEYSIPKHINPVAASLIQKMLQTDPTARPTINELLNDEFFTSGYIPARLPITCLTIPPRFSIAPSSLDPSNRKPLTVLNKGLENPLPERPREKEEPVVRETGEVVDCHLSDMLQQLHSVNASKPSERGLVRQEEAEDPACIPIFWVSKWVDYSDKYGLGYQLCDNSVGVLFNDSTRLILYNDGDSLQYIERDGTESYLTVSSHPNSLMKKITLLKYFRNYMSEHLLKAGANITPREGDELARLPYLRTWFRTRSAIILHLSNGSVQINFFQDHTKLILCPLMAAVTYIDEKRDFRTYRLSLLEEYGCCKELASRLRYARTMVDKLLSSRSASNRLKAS
Experiment [13] has the same target. To be noted: at 1 µM.
Experiment [14] has as its target T5, Dual specificity protein kinase TTK (Homo sapiens) (UniProt P33981).
T5 sequence (whole entry): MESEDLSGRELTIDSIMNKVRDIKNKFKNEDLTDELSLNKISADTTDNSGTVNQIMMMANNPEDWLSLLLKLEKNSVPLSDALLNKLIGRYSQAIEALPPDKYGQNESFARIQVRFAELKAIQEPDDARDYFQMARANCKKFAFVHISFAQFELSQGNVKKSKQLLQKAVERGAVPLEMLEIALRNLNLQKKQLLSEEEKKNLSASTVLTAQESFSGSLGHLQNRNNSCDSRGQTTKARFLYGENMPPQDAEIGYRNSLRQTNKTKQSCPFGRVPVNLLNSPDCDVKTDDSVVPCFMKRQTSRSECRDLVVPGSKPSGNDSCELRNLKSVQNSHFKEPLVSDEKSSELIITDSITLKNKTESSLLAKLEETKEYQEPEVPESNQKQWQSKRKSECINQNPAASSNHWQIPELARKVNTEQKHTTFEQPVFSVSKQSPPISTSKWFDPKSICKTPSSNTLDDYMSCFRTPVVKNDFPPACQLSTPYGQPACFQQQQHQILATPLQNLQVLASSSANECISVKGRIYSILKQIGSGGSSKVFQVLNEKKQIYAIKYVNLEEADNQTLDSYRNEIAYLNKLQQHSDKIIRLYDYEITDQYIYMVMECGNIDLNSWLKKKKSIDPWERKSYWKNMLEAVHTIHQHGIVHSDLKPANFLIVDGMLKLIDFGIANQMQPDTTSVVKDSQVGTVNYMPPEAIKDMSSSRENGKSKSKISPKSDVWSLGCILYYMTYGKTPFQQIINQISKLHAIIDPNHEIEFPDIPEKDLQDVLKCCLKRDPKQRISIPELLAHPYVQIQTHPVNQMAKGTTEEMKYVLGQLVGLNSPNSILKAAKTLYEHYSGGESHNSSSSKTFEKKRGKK
To be noted: at 0.1 µM.

Experiment [15] relates to T6, Receptor-type tyrosine-protein kinase FLT3 (Homo sapiens), P36888 [D835Y].
T6 sequence (whole entry): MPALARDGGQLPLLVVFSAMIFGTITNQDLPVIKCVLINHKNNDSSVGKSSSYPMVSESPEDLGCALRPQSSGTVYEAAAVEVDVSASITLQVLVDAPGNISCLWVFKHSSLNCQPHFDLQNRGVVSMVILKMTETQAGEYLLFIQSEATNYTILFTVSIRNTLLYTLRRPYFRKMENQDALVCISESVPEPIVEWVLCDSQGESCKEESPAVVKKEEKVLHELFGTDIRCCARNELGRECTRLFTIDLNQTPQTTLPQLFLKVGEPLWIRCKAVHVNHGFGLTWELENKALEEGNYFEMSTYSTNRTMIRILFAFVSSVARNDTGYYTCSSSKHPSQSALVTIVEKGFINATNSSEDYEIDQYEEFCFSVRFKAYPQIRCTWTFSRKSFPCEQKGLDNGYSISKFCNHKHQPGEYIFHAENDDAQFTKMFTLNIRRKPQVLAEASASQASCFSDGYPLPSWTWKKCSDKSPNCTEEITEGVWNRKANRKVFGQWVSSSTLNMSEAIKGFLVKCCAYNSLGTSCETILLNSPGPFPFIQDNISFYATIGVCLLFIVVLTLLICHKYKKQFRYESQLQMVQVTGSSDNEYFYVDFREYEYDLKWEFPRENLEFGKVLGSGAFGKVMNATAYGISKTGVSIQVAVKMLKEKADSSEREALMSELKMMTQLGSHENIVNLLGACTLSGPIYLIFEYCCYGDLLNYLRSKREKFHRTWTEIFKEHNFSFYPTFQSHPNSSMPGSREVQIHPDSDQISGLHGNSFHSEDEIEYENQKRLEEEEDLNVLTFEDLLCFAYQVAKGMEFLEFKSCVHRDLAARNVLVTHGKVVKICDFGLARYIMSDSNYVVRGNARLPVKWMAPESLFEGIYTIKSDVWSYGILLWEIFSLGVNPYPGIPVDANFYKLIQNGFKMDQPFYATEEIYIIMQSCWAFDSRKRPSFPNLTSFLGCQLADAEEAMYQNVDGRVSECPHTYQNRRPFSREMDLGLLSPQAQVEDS
To be noted: at 1 µM.

The target in experiment [16] is Vascular endothelial growth factor receptor 3 (Homo sapiens) (UniProt P35916). Conditions: at 0.1 µM.
Sequence of Vascular endothelial growth factor receptor 3 (Homo sapiens) (P35916 whole entry): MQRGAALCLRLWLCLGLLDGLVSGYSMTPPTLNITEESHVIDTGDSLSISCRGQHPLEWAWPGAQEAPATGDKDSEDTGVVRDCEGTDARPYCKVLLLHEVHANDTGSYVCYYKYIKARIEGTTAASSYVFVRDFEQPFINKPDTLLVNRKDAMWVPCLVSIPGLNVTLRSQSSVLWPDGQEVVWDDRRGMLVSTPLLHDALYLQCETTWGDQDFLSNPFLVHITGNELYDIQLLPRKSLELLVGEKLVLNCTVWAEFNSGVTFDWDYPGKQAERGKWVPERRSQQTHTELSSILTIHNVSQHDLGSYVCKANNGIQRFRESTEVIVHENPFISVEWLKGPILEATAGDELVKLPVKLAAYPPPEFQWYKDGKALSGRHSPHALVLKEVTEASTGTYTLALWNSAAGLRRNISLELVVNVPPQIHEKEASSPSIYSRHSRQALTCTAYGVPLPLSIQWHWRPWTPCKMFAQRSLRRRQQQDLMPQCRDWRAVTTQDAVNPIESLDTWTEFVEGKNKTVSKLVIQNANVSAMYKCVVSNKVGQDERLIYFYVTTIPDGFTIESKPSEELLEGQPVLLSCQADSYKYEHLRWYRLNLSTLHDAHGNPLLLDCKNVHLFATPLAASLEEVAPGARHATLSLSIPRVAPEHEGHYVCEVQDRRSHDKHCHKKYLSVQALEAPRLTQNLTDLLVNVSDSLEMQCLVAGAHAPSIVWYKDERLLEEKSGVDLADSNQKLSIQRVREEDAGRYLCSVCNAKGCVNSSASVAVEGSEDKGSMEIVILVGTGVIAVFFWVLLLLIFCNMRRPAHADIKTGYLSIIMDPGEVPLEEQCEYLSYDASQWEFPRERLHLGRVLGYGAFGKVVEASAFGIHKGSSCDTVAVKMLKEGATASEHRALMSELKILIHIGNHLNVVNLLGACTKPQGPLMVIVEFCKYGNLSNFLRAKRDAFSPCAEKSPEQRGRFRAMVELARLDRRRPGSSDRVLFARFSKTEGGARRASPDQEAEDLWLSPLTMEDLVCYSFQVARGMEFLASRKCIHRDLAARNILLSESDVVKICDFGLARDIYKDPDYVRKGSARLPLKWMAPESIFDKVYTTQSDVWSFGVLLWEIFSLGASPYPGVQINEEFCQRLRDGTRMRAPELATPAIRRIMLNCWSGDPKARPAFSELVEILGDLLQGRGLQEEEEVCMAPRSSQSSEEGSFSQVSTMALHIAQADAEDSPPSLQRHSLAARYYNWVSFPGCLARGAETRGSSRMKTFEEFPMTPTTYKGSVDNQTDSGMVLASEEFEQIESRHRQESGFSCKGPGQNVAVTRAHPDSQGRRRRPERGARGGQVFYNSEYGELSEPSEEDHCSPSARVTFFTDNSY
Experiment [17] shares this target. Conditions: at 1 µM.
Experiment [18] addresses Macrophage colony-stimulating factor 1 receptor (Homo sapiens) (UniProt P07333). To be noted: at 0.1 µM.
For experiment [19] the target is unchanged. To be noted: at 1 µM.
In experiment [20] the target is Tyrosine-protein kinase Fyn (Homo sapiens) (UniProt P06241). Conditions: at 0.1 µM.
Sequence of Tyrosine-protein kinase Fyn (Homo sapiens) (P06241 2-537 limits assumed): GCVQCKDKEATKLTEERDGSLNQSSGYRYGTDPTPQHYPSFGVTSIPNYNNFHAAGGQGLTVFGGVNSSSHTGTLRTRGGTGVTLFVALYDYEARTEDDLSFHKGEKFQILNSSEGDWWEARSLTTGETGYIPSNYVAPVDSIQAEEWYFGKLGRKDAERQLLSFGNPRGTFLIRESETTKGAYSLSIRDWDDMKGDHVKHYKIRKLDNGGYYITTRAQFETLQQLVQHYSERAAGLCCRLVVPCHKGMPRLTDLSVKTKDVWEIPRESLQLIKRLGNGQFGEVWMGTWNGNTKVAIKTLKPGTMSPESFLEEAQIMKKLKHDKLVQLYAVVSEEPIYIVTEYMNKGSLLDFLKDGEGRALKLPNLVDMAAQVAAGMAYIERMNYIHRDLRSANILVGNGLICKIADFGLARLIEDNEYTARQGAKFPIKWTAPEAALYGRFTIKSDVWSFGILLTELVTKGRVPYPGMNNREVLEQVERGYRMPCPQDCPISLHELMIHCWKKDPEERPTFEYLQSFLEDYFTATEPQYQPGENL

Sequence of Serine/threonine-protein kinase Nek7 (Homo sapiens) (Q8TDX7 whole entry, looked up): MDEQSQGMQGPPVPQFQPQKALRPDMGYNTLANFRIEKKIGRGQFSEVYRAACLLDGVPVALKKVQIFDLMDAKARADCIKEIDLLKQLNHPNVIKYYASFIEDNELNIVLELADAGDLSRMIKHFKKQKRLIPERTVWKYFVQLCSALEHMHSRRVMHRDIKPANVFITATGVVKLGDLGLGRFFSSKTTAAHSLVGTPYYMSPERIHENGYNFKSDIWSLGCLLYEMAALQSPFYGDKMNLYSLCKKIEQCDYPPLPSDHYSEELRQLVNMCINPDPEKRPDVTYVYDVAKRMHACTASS
Sequence of Macrophage colony-stimulating factor 1 receptor (Homo sapiens) (P07333 whole entry): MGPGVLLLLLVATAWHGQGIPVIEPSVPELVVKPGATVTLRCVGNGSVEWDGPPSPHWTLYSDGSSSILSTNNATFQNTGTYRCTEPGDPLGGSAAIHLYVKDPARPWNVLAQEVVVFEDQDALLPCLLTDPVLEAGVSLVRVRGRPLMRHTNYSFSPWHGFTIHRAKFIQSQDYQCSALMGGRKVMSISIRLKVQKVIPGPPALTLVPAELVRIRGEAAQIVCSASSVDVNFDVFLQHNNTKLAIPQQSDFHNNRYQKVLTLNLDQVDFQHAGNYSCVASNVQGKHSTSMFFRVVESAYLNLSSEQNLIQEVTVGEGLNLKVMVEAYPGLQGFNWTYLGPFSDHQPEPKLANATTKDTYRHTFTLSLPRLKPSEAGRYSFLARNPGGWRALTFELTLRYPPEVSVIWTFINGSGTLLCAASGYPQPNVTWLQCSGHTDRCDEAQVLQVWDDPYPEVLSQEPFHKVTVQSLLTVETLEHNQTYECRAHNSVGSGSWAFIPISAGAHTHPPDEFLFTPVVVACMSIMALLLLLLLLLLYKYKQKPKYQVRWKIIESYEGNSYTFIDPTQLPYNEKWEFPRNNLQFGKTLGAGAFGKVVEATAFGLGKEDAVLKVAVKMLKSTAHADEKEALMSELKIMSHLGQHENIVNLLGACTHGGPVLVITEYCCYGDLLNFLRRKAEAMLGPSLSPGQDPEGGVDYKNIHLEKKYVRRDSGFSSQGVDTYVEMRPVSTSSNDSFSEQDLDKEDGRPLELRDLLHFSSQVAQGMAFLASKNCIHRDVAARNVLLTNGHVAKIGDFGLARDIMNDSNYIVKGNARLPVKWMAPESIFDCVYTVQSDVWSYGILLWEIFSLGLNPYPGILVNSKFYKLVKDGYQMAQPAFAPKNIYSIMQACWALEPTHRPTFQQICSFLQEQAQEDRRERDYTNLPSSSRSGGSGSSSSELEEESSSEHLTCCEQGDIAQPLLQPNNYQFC

Consider `NS(=O)(=O)c1ccc(-c2cc3ccncc3cc2OCc2ccccc2)cc1`, for which the inhibition (commonly the drop in the measured response relative to a control, in per cent) came to 2.21% in [1]; 2.31% in [2]; 2.44% in experiment [3]; 3.99% in [4]; 3.04% in experiment [5]; 3.18% in experiment [6]. The inhibition in experiment [7] was found to be 3.3%; in experiment [8], 5.28%; in [9], 4.88%; in experiment [10] it was 9.27%; in experiment [11] it was 7.84%; in experiment [12], 2.8%. Also, the inhibition is 1.7% in experiment [13]; 9.2% in experiment [14]; 1.86% in [15]; -1.68% in experiment [16]; 1.58% in experiment [17]; -0.56% in experiment [18]. The results for the inhibition in experiment [19] and in [20] were 1.76% and 1.04%, respectively.

For the compound `Cc1ccc(O)cc1Nc1ccnc2ccc(S(C)(=O)=O)cc12`, the inhibition in [1] amounted to 6.97%; in experiment [2] it was 2.87%; in experiment [3] it was 5.3%; in experiment [4], 5.76%; in experiment [5] it was 4.61%; in experiment [6], 1.23%. In addition, the inhibition is 4.89% in [7]; 5.32% in [8]; 4.35% in [9]; 4.3% in experiment [10]; 7.62% in experiment [11]; 4.22% in experiment [12]. For the same compound, the inhibition in experiment [13] is 2.78%; in [14], 8.17%; in [15], -0.22%; in experiment [16] it was 21.3%; in [17], 68.8%; in [18], 5.71%. Besides, the inhibition turned out to be 15.8% in experiment [19] and 92.4% in experiment [20].
